Calls of active or inactive are those of the source. The calls were made as follows: active = hit-call score of the fitted dose curve at least 0.9, where 1 is the maximum; inactive = score below 0.9.
experiment: ATG_AP_1_CIS: Attagene CIS-FACTORIAL HepG2 Assay for human Activator Protein 1 (AP-1) (AID 2282931); conditions: HepG2 Attagene cis-factorial AP-1 reporter mRNA; actives raise or lower the signal
Experimental: ATG_CIS is a cell-based, multiplexed-readout assay that uses HepG2, a human liver cell line, with measurements taken at 24 hours after chemical dosing in a 24-well plate.ATG_AP_1_CIS is one of 52 assay component(s) measured or calculated from the ATG_CIS assay. It is designed to make measurements of mRNA induction, a form of inducible reporter, as detected with fluorescence intensity signals by Reverse transcription polymerase chain reaction (RT-PCR) and Capillary electrophoresis technology.Data from the assay component ATG_AP_1_CIS was analyzed into 1 assay endpoint. This assay endpoint, ATG_AP_1_CIS, was analyzed with bidirectional fitting relative to DMSO as the negative control and baseline of activity. Using a type of inducible reporter, measures of mRNA for gain or loss-of-signal activity can be used to understand the reporter gene at the transcription factor-level as they relate to the gene FOS and JUN. Furthermore, this assay endpoint can be referred to as a primary readout, because this assay has produced multiple assay endpoints where this one serves a reporter gene function. To generalize the intended target to other relatable targets, this assay endpoint is annotated to the dna binding intended target family, where the subfamily is basic leucine zipper.
Human liver HepG2 cells are transiently transfected with multiple reporter transcription units (MRTUs) in 6-well plates using FuGene 6 reagent (Roche; 3 ml FuGene/1 mg DNA). The MRTU constructs are regulated by a cis-regulating element (promoter). […] A major difference between the CIS and TRANS system is that in CIS activities of endogenous TFs are measured, whereas the TRANS assay evaluates changes in activities of exogenous, chimeric NR-Gal4 proteins. […] At the end of 24 hour incubation, total RNA was isolated using TriZol reagent (Invitrogen). The isolated RNA is then reverse-transcribed using oligo(dT) primer and Mo-MLV reverse transcriptase (Invitrogen) with DNAse I (Ambion) treatment for 30 min. The one-tenth of the produced cDNA was amplified by PCR using Taq DNA polymerase (Invitrogen) and two reporter sequence-specific primers. The PCR products were fluorescently labeled by primer extension with 6-arboxyfluorescein (6-FAM) 5'-labeled reporter sequence-specific primer (2 min at 95 C, 20 s at 68 C and 10 min at 72 C) and these products were digested with 5U of HpaI (New England Biolabs) for 2h at 37 C. The fragments were purified using Qiaquick PCR columns (Qiagen), analyzed on an ABI 3130xL genetic analyzer (Applied Biosystems) with peak positions identified by using a set of X-rhodamine (ROX)-labeled MapMarker1000 molecular weight standards (BioVentures). The raw capillary electrophoresis data was processed using Attagraph software (Attagene).

outcome, inactive:
O=c1cc(-c2ccccc2)oc2cc(O)cc(O)c12
CC(=O)C(C)=O
Clc1cccc(Cl)n1
CC(=O)OCc1ccc2c(c1)OCO2
O=C(Cl)c1cccc(C(=O)Cl)c1
CCCCCCCCCCN
CCCCCCCCCCCCCOS(=O)(=O)O
CCC/C=C/C=O
CCO[Si](CCCS)(OCC)OCC
COC(=O)Cc1cccc2ccccc12
C=C(C)C1CCC(C)CC1O (stereo not given)
O=Cc1ccc(F)cc1
CC(C)(C)NC(N)=O
CC1(C)[C@H]2CC[C@]1(C)[C@H](O)C2
CCCCOCCOCCOCCOCCO
COc1ccc(OC)c(OC)c1
Nc1cccc(S(=O)(=O)c2cccc(N)c2)c1
CC1CCC(C(C)(C)O)CC1 (stereo not given)
O=C(O)c1cn(-c2ccc(F)cc2)c2cc(N3CCNCC3)c(F)cc2c1=O
CC1CCC(C(C)CS)CC1S (stereo not given)
CCCC1CCC(=O)O1 (stereo not given)
C=C(C)C(=O)NCCCN(C)C
C/C=C(\C)C(=O)OCc1ccccc1
CC(=O)C(=O)O
C=CC(=O)OCC(O)COc1ccccc1 (stereo not given)
O=S(=O)(O)NC1CCCCC1
CC(C)(CO)[N+](=O)[O-]
CCCC(C)C=O (stereo not given)
CCCCc1ccc(N)cc1
CCCCCCCCCCCCN(CCCCCCCCCCCC)CCCCCCCCCCCC
CCC(C)(O)CCC=C(C)C (stereo not given)
C=CCOc1nc(OCC=C)nc(OCC=C)n1
CN(C)C(=N)N=C(N)N
OCCCCCO
Cc1ccccc1C=O

AC50, active:
Cc1ccc(O)c(C(C)(C)C)c1 100 µM
O=Cc1ccc(Cl)c([N+](=O)[O-])c1 25.8 µM
C=CC(C)(O)CCC=C(C)CCC=C(C)C (stereo not given) 154 µM
CSc1nc(NC2CC2)nc(NC(C)(C)C)n1 47.5 µM
CCCCCCCCCCCCOCCO 50.2 µM
